Source: a collection of fitness landscapes (doi:10.1126/science.1257360)
The full ranking holds about 140,000 sequences; the median of “enrichment ratio after two sorts for PhoP signalling” is about 0, and the highest 2% start at about 11. The sample as a whole holds a higher share of the highest values than the screen did.

B1: PhoQ; a variant is named by its letters at X, in order, P23837 (parent)
chain: MKKLLRLFFPLSLRVRFLLATAAVVLVLSLAYGMVALIGYSVSFDKTTFRLLRGESNLFYTLAKWENNKLHVELPENIDKQSPTMTLIYDENGQLLWAQRDVPWLMKMIQPDWLKSNGFHEIEADVNDTSLLLSGDHSIQQQLQEVREDDDDAEMTHSVAVNVYPATSRMPKLTIVVVDTIPVELKSSYMVWSWFIYVLSANLLLVIPLLWVAAWWSLRPIEALAKEVRELEEHNRELLNPATTRELTSLVRNLNRLLKSERERYDKYRTTLTDLTHSLKTPLXXLQXXLRSLRSEKMSVSDAEPVMLEQISRISQQIGYYLHRASMRGGTLLSRELHPVAPLLDNLTSALNKVYQRKGVNISLDISPEISFVGEQNDFVEVMGNVLDNACKYCLEFVEISARQTDEHLYIVVEDDGPGIPLSKREVIFDRGQRVDTLRPGQGVGLAVAREITEQYEGKIVAGESMLGGARMEVIFGRQHSAPKDE

Variants of: B1
Assay: enrichment ratio after two sorts for PhoP signalling (ratio (wild type AVST 3.29)); higher = more functional
Settings: with PhoP (E. coli)

Row | Variant | enrichment ratio
1 | HSGG | ≤ 0.25
2 | FKNI | ≤ 0.25
3 | NEDI | ≤ 0.25
4 | NKAR | ≤ 0.25
5 | FVHD | ≤ 0.25
6 | WDYC | ≤ 0.25
7 | AITE | ≤ 0.25
8 | AMNL | 3.05
9 | AMCL | 15.7
10 | AMPE | ≤ 0.25
11 | AMCK | ≤ 0.25
12 | NMCL | ≤ 0.25
13 | AMTE | 15.1
14 | AMCS | 5.27
15 | AMCE | 67.3
16 | AKTE | ≤ 0.25
17 | AMIE | ≤ 0.25
18 | AMCI | 14.1
19 | PGVP | ≤ 0.25
20 | HSSS | ≤ 0.25
21 | DNCF | ≤ 0.25
22 | HRPL | ≤ 0.25
23 | NSCR | ≤ 0.25
24 | ILKS | ≤ 0.25
25 | APIM | ≤ 0.25
26 | QGSM | 9.07

Row | Variant | enrichment ratio
27 | AMCA | 19.4
28 | AMPI | 0.985
29 | AMPA | ≤ 0.25
30 | MMHC | ≤ 0.25
31 | GDNT | ≤ 0.25
32 | NQIQ | ≤ 0.25
33 | GDHP | 1.16
34 | GDHQ | ≤ 0.25
35 | GDIT | 14
36 | GDIQ | 17.5
37 | GNIQ | 9.19
38 | GQIQ | 14.9
39 | GDLT | ≤ 0.25
40 | VNKQ | ≤ 0.25
41 | GRCH | ≤ 0.25
42 | YDLC | ≤ 0.25
43 | IFMM | ≤ 0.25
44 | SGFA | ≤ 0.25
45 | GGLM | 2.85
46 | HGLM | 16.4
47 | CFLM | ≤ 0.25
48 | NGLM | 13.2
49 | HFLM | ≤ 0.25
50 | HRLM | ≤ 0.25
51 | SGLM | 17.9
52 | RGLM | ≤ 0.25

Row | Variant | enrichment ratio
53 | SGFM | 5.94
54 | AGLM | 6.12
55 | TGLM | 26.9
56 | RWIP | ≤ 0.25
57 | VHKL | ≤ 0.25
58 | MHLQ | ≤ 0.25
59 | DMYA | ≤ 0.25
60 | SEHG | ≤ 0.25
61 | VTGQ | ≤ 0.25
62 | YERP | ≤ 0.25
63 | RWVH | ≤ 0.25
64 | EIKR | ≤ 0.25
65 | WPFI | ≤ 0.25
66 | MTAY | 4.94
67 | IGFA | ≤ 0.25
68 | IGLM | 14
69 | IGLA | ≤ 0.25
70 | QFWE | ≤ 0.25
71 | ANIE | ≤ 0.25
72 | TGII | ≤ 0.25
73 | AGII | 33.2
74 | ANCA | 44.6
75 | ANSE | 11.5
76 | AKSE | ≤ 0.25
77 | AGID | ≤ 0.25
78 | ADSE | ≤ 0.25
